# Source: PubChem BioAssay
# Pf Dd2 inh = Plasmodium falciparum Dd2 growth inhibition. Potency, µM (titrated, usually from 28.9 µM), actives largely listed as inhibitors. 4.3% of 120,000 active. P. falciparum Dd2 growth, SYBR Green, 72 h. AID 1347417; active means well fitted inhibition curve with a large enough effect; further: nearly all actives have a fitted effect of over 65% in size
#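 Readout: SYBR Green fluorescence, 485 nm excitation, 535 nm emission, after ~16 h lysis at 37C. Before that, Dd2-infected red cells (2.5% hematocrit) grew 72 h with compound, 29 uM top final concentration.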
# Numbers stand for hits; - = inactive. The entries come from a sample that favours hits as a whole.
SMILES,Pf Dd2 inh
CCOc1ccc(-c2ccnc(N3CCOC(CN)C3)n2)cc1C(=O)O (centres undefined),-
CCN(CC)C(=O)C1CCN(S(=O)(=O)c2ccc3c(c2)CCCN3C(C)=O)CC1,-
CC(NC(=O)c1cc2sccc2n1Cc1ccc(F)cc1)c1ccccc1 (centres undefined),-
CCCN(CCC)C(=O)[C@@]12CCCC[C@H]1N(CCC(C)C)C(=O)CC2,10µM
N#Cc1ccccc1N1CCN(C(=O)CCc2ccc(F)c(F)c2)CC1=O,-
CC(C)NS(=O)(=O)c1cc(C(=O)O)cc(-c2ccc3c(c2)OCO3)c1,-
CC(C)CCC(=O)NC1CCN(c2cn[nH]c(=O)c2)CC1,-
O=C(NC1CCCCC1)C1CN(C(=O)c2ccc3c(c2)OCO3)CC12CCOCC2 (centres undefined),-
Cc1ccccc1-c1nccn2c(C3CN(Cc4ccccc4O)C3)ncc12,0.355µM
C[S+](=O)([O-])N1CCC(Cn2ccc3c(N4CCOCC4)nc(-c4cccc5[nH]ncc45)cc32)CC1,-
O=C(NCc1ccncc1)C1CN(S(=O)(=O)c2cccc(Cl)c2)CC12CCOCC2 (centres undefined),-
CCc1ccc(N2CC(c3noc(-c4cc(F)ccc4F)n3)CC2=O)cc1 (centres undefined),-
CC(C)CCN1CC2(COCC(=O)N(Cc3cccc(OC(F)(F)F)c3)C2)C1,-
CNC(=O)c1ccc(CNc2cc(C3CC(O)C3)nc(N)n2)o1 (centres undefined),-
CC1=C[C@@H](CNC(=O)NC(C)C)[C@H](C(C)C)C[C@H]1CC(=O)NCc1ccccn1,-
COc1ccc(-c2nc3c(c(SCC(=O)Nc4ccccc4OC)n2)Cc2cccc(C)c2O3)cc1,11µM
COc1ccc(-n2c(-c3ccc(C)cc3)cc3c2CC(C)(C)CC3=O)c(OC)c1,12.6µM
CS(=O)(=O)N1CCCN(Cc2cn[nH]c2-c2cccs2)CCNC(=O)CC1c1ccccc1 (centres undefined),-
O=C(c1ccccc1F)N1CCC(O)(c2csc(CN3CCc4ccccc4C3)n2)CC1,3.2µM
O=C(c1ccc2c(c1)N(Cc1ccc(F)cc1)CCS2)N1CCN(c2ccccc2)CC1,10µM
COc1ccc(CNC(=O)COCc2cc(-c3ccc4c(c3)OCO4)on2)cc1,-
CCCCN1CCN(C(=O)c2cnc(-c3ccccc3)nc2-c2ccncc2)CC1,-
Cc1nc(C)c(C(=O)N2CCCC(COc3ccccc3C(=O)N3CCCC3)C2)s1 (centres undefined),-
CCOc1ccc(C(=O)NC2CCCN(c3cc(-c4ccc(OC)cc4)[nH]n3)C2)cc1 (centres undefined),-
COCCc1nncn1C1CCN(C(=O)c2cc(C)ccc2C)CC1,-
SMILES,Pf Dd2 inh
COc1ccc(CN2Cc3[nH]nc(-c4ccccc4)c3CC2=O)cc1,-
CCCc1cc(C(=O)N2CC[C@@H]3[C@@H](CCC(=O)N3CC(C)C)C2)ccn1,-
Cc1ccccc1CNC(=O)c1ccc(Cn2c(SCc3ccccc3)nc3cccnc32)cc1,11.2µM
Cc1cccc(OCC(=O)Nc2c(C(=O)N3CCN(c4ccccc4)CC3)oc3ccccc23)c1,11µM
O=C(O)CCc1ccnc(N2CCCC2)c1,-
CC[C@H]1CN(C(=O)c2ccc(F)cc2)CC[C@H]1CC(=O)NCc1ccccc1,-
O=C(NC1CCN(Cc2ccccc2)CC1)c1ccc(Cn2c(=O)c3ccccc3n(Cc3ccc(F)cc3)c2=O)cc1,10µM
O=C(c1cccc(F)c1)N1CCC(c2n[nH]c(=O)n2-c2ccccc2)CC1,-
COc1ccc(-c2n[nH]c3c2CC(=O)N(Cc2ccccc2F)C3)cc1F,-
CCCCOCc1cc(CN2CCN(c3cccc(Cl)c3)CC2)c(O)c2ncccc12,1µM
CCn1ncc(N2CCCC(CC(=O)NCc3ccccn3)C2)cc1=O (centres undefined),-
CCOC(=O)C(C)NC(=O)c1c(C)oc2ncn(CC(C)C)c(=O)c12 (centres undefined),-
CCNC(=O)c1n[nH]c2c1CN(C(=O)c1cccc(OC(F)(F)F)c1)CC2,-
COc1cccc(C(=O)NCc2nnc3c(-c4nc(C)no4)cccn23)c1,-
CCc1noc(Cc2c(C)nn(-c3ccccc3)c2C)n1,-
O=C(Cn1nc2n(c1=O)CCCC2)Nc1ccc(F)c(Cl)c1,-
COc1ccc(CN2CC3(CCN(S(=O)(=O)c4c(C)noc4C)CC3)C2=O)cc1,-
O=C(NCCc1cccs1)C1CN(S(=O)(=O)c2cccnc2)CC12CCCCC2 (centres undefined),-
O=C(NCC(F)(F)F)C1CN(Cc2ccccc2)C(=O)N1 (centres undefined),-
CCOC(=O)c1ccc(N2C(=O)c3[nH]nc(-c4ccc(OCC)cc4)c3C2c2ccc(OC)cc2OC)cc1 (centres undefined),7.9µM
NC(=O)c1cccc(CN2CCC3(CC2)Cc2ccccc2N(C(=O)c2ccc(Cl)cc2)C3)c1,11.2µM
COc1cc2[nH]c(=O)n(Cc3ccc(C(=O)N4CCN(c5ccc(Cl)cc5)CC4)cc3)c(=O)c2cc1OC,-
CNCc1ccccc1C(F)(F)F,-
O=C(COc1ccccc1)NC[C@H]1Cn2c(-c3ccc(F)cc3)cnc2CO1,-
O=C(CN1CCN(c2cc(C3CC(O)C3)ncn2)CC1)N1CCCC1 (centres undefined),-
SMILES,Pf Dd2 inh
C=CCCC(CN1CCSCC1)Oc1cc(CC)nc(C)n1 (centres undefined),-
O=C(COc1ccc(F)cc1)N1CC2CC(C1)[C@H]1CCCC(=O)N1C2 (some centres undefined),-
Cc1ccc(-c2nnc(C3CN(C(=O)c4sccc4C)CC34CCOCC4)o2)cc1 (centres undefined),-
Cc1cnc(C)c(N2CCC(Oc3ccc4c(cnn4CCC(=O)O)c3)CC2)n1,-
O=C(N[C@H]1CCN2C(=O)c3ccccc3NC(=O)[C@@H]2C1)c1ccccc1,-
Cc1cccc(CC(=O)N2CCC(Cc3nc(C4CCOCC4)no3)CC2)c1,-
CCc1ncc(CN2CCCC23CCN(c2ccc(C(F)(F)F)cn2)CC3)cn1,7.9µM
NC(=O)CN1C(=O)[C@@H]2CN(C(=O)c3ccccc3)CCN2C1=O,-
COc1ccc(OC)c([S+](=O)([O-])c2nnn3c2nc(NCc2ccncc2)c2ccccc23)c1,-
COc1ccccc1N1CCC(N2CCN(CCCc3ccccc3)C(CCO)C2)CC1 (centres undefined),10µM
CC(=O)N1CCC(N[C@@H]2C[C@H](Cn3cc(C4CC4)nn3)[C@@H](O)[C@H]2O)CC1,-
OC1CCOC2(CCN(Cc3ccc4c(c3)CCO4)CC2)C1 (centres undefined),-
COc1cncc(NC(=O)C2=NO[C@@H]3CN(Cc4ccc(O)c(Cl)c4)C[C@H]23)c1,-
c1cncc(C2=NOC3(CCN(CC4CCCCC4)CC3)C2)c1,-
COc1ccc(-n2nc(C(=O)NCCc3ccc(OC)c(OC)c3)c3c4ccccc4n(C)c3c2=O)cc1Cl,2µM
O=C(c1ccc(C(F)(F)F)cc1)N1CCC(N2CC3CC(C2)[C@H]2CCCC(=O)N2C3)CC1 (some centres undefined),-
COC(=O)[C@@H]1Cc2ncn(Cc3ccc(OC)cc3)c2CN1C(=O)c1cccs1,-
CC1(C)C(=O)N(Cc2ccccc2)[C@H]2CN(Cc3ccc(C(=O)O)cc3)C[C@H]2[S+]1(=O)[O-],-
Fc1ccc(Cn2ccnc2-c2ccccn2)c(Cl)c1,-
CC1=C[C@@H](CNC(=O)C2CC2)[C@H](C(C)C)C[C@H]1Cc1nc2ccccc2n1C,-
Cc1c(C)n(Cc2ccccc2)c2ccc(C(=O)NCc3ccccc3F)cc12,-
COc1cccc(-c2nn3c(=O)cc(CN4CCN(C(=O)COc5ccccc5C)CC4)nc3s2)c1,11µM
CCC(=O)N1Cc2ccccc2CC2(CCCN(Cc3ccncc3)C2)C1 (centres undefined),-
CCn1cc(C(=O)NCc2ccccc2OC)c(=O)c2cc(S(=O)(=O)N3CCCCC3)ccc21,10µM
Cc1cc(C(=O)N2C[C@@H](COc3ccccc3)[C@H](C(N)=O)C2)no1,-
O=C1NC2(Cc3ccccc31)CN(CC1CCNC1)C2 (centres undefined),-
